# Experiments:
# Experiment in all cases: DAPPL (digital affinity profiling via proximity ligation, sequencing); 10 mM Tris-HCl pH 7.5, 50 mM NaCl, 1 mM DTT, 4% glycerol, room temperature, 30 min; GST-TFs on glutathione beads, 16-mer random dsDNA library, 0.1% formaldehyde crosslink after washing; high values mean tight binding
# [1] = molecular target: T1, FLI1 (Homo sapiens, UniProt Q01543 1-452); conditions: protein: recombinant; tags: N-terminal GST; dsDNA, one strand shown
# T1 sequence: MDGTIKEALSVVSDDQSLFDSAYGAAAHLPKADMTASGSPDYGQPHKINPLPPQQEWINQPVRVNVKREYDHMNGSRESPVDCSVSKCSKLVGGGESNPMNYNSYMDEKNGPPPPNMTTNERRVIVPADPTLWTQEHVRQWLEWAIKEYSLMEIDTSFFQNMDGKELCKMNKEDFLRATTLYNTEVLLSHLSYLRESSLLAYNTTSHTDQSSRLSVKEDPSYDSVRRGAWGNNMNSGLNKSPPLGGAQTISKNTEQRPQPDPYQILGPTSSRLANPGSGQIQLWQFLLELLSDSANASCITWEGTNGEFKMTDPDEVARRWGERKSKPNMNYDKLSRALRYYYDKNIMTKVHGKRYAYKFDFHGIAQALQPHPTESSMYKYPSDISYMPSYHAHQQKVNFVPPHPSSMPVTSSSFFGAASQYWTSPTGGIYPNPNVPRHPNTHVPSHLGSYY
# How it was run: (§1)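 Binding signal is given per hexamer as its read frequency for a factor divided by its frequency in the tag-only sample. GST-fused human transcription factors were expressed in yeast, captured on glutathione beads, barcoded with DNA and pooled with that sample, then incubated with 200 nmole of a 16-mer random double-stranded DNA library in Tris/NaCl/DTT/glycerol buffer for 30 min at room temperature. The pools were then washed, crosslinked, proximity-ligated, amplified by PCR and sequenced on an Illumina NextSeq500.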
# [2] = molecular target: T2, ELK1 (Homo sapiens, UniProt P19419 1-428); conditions: protein: recombinant; tags: N-terminal GST; dsDNA, one strand shown
# T2 sequence: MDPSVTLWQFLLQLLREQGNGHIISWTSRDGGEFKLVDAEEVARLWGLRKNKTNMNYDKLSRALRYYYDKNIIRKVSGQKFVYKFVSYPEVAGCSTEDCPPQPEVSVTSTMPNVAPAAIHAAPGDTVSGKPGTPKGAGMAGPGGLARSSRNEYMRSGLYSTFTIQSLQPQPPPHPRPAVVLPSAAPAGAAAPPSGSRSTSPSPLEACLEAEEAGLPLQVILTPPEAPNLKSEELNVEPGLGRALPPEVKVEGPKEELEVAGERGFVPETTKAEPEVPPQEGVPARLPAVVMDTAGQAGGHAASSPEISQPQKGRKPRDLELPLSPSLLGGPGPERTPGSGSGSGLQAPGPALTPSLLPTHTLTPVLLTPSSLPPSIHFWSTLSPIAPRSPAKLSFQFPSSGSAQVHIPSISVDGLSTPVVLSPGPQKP
# How it was run: as §1
# [3] = molecular target: T3, GABPA (Homo sapiens, UniProt Q06546 1-454); conditions: protein: recombinant; tags: N-terminal GST; dsDNA, one strand shown
# T3 sequence: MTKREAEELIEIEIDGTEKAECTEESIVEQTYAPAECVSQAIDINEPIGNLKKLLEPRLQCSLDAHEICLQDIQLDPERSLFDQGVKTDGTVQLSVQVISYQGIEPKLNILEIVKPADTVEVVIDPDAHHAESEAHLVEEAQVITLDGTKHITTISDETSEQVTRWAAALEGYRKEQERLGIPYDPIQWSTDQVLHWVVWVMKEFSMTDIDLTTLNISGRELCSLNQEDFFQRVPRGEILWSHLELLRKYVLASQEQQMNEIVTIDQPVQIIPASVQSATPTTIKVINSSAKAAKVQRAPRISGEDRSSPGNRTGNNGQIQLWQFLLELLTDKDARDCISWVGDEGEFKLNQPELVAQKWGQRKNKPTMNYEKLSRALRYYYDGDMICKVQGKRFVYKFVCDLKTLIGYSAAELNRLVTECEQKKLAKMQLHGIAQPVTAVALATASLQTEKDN
# How it was run: as §1
# [4] = molecular target: T4, ERG (Homo sapiens, UniProt P11308 1-479); conditions: protein: recombinant; tags: N-terminal GST; dsDNA, one strand shown
# T4 sequence: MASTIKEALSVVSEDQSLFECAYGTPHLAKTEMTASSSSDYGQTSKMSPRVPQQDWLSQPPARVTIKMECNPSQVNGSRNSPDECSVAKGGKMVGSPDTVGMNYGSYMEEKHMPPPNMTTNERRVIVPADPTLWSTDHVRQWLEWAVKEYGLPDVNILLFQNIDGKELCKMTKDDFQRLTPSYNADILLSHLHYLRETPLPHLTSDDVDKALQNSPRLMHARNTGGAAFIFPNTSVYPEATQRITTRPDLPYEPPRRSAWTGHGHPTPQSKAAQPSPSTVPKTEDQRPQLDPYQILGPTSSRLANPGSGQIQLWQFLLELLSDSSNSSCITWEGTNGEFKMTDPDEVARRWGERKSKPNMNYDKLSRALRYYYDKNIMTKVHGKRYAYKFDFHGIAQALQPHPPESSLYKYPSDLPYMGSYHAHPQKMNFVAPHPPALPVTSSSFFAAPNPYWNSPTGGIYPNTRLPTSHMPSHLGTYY
# How it was run: as §1
# [5] = molecular target: ELF1 (Homo sapiens, UniProt P32519 1-619); conditions: protein: recombinant; tags: N-terminal GST; dsDNA, one strand shown
# Chain of ELF1 (P32519 whole entry): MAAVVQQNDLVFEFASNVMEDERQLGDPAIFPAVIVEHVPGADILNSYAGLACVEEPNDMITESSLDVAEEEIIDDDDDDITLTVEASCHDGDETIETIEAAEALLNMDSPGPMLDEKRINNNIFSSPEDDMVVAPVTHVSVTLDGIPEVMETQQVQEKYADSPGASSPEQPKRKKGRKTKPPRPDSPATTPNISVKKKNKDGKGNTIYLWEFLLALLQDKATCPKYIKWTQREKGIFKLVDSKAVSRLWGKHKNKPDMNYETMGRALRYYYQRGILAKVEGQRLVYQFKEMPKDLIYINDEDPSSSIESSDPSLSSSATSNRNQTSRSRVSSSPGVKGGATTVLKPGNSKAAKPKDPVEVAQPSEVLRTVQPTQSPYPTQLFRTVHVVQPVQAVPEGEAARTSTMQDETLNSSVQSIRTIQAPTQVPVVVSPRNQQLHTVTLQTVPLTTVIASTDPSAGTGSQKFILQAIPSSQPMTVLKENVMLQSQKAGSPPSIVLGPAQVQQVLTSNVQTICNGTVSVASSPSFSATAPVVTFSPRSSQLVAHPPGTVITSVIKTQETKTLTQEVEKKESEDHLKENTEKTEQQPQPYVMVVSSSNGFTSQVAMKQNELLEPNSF
# How it was run: as §1
# [6] = molecular target: T5, EHF (Homo sapiens, UniProt Q9NZC4 1-300); conditions: protein: recombinant; tags: N-terminal GST; dsDNA, one strand shown
# T5 sequence: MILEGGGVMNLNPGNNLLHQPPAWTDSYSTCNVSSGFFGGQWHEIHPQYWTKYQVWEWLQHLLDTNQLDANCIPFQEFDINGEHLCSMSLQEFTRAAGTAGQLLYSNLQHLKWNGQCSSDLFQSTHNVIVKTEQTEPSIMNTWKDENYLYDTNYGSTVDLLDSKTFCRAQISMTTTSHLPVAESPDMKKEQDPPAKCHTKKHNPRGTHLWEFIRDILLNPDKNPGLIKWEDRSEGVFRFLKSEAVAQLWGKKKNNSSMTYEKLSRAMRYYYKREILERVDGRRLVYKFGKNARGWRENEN
# How it was run: as §1
# [7] = molecular target: SPI1 (Homo sapiens, UniProt P17947 1-270); conditions: protein: recombinant; tags: N-terminal GST; dsDNA, one strand shown
# How it was run: as §1
# [8] = molecular target: SPIB (Homo sapiens, UniProt Q01892 1-262); conditions: protein: recombinant; tags: N-terminal GST; dsDNA, one strand shown
# Chain of SPIB (Q01892 whole entry): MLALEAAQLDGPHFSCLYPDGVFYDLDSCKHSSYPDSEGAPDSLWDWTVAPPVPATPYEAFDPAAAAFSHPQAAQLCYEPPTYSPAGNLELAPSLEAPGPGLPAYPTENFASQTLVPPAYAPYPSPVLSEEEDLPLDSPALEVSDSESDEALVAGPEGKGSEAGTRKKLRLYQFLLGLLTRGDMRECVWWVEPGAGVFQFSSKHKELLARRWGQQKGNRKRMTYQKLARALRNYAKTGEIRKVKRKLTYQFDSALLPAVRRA
# How it was run: as §1
# [9] = molecular target: T6, ELK3 (Homo sapiens, UniProt P41970 1-407); conditions: protein: recombinant; tags: N-terminal GST; dsDNA, one strand shown
# T6 sequence: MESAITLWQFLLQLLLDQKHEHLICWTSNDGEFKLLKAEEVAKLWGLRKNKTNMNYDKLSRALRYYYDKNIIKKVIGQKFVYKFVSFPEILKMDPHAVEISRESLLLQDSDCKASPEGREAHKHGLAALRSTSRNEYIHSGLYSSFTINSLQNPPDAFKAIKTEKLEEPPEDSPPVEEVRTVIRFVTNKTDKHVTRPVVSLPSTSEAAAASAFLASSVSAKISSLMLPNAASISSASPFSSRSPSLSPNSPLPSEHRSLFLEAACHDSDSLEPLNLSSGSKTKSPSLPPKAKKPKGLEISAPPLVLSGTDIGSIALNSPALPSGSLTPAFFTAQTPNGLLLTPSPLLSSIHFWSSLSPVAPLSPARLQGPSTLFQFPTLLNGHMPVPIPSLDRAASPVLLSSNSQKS
# How it was run: as §1
# [10] = molecular target: T7, FEV (Homo sapiens, UniProt Q99581 1-238); conditions: protein: recombinant; tags: N-terminal GST; dsDNA, one strand shown
# T7 sequence: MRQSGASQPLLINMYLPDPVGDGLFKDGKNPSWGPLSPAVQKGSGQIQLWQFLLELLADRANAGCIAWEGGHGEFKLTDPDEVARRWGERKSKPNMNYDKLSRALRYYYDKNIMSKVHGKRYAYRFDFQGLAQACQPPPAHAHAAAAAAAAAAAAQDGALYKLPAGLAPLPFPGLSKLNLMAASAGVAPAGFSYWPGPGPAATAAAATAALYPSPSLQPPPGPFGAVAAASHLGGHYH
# How it was run: as §1
# [11] = molecular target: ETV5 (Homo sapiens, UniProt P41161 1-510); conditions: protein: recombinant; tags: N-terminal GST; dsDNA, one strand shown
# Chain of ETV5 (P41161 whole entry): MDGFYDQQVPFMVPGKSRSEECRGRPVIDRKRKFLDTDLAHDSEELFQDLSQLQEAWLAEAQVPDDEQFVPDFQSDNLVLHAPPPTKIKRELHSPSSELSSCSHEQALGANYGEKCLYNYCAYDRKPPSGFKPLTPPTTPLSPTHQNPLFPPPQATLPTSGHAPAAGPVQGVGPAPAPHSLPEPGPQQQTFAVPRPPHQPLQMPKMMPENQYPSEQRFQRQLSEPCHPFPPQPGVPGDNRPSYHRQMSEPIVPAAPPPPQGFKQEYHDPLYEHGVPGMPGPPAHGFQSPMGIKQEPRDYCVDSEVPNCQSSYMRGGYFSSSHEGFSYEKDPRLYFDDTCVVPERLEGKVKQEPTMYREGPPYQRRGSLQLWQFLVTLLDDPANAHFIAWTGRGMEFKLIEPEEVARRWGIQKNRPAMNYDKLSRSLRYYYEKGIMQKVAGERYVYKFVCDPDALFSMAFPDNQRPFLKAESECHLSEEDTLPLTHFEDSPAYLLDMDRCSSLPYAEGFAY
# How it was run: as §1
# [12] = molecular target: HSF1 (Homo sapiens, UniProt Q00613 1-529); conditions: protein: recombinant; tags: N-terminal GST; chain copies: 3; dsDNA, one strand shown
# Chain of HSF1 (Q00613 whole entry): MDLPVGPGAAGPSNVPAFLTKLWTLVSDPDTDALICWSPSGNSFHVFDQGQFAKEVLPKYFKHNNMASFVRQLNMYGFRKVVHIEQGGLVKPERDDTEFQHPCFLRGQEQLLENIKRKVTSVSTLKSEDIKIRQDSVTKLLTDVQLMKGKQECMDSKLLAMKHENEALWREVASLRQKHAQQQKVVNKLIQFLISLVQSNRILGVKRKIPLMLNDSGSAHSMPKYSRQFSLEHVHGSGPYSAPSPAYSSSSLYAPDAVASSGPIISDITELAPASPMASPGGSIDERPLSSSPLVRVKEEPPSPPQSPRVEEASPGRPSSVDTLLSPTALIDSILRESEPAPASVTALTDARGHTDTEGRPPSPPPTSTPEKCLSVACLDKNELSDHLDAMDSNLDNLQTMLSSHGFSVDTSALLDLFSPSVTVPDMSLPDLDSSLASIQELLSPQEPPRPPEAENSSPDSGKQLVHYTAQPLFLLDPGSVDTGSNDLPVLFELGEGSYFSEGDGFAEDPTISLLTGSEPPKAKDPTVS
# How it was run: as §1
# [13] = molecular target: T8, SPIC (Homo sapiens, UniProt Q8N5J4 1-248); conditions: protein: recombinant; tags: N-terminal GST; dsDNA, one strand shown
# T8 sequence: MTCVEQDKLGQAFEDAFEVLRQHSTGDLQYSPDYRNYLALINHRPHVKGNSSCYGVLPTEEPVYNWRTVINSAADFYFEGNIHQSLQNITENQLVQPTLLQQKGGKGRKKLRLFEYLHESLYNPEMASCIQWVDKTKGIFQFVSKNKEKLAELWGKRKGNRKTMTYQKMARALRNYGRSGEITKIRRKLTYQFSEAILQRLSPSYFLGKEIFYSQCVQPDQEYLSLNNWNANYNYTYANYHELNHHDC
# How it was run: as §1
# [14] = molecular target: ELF4 (Homo sapiens, UniProt Q99607 1-663); conditions: protein: recombinant; tags: N-terminal GST; dsDNA, one strand shown
# Chain of ELF4 (Q99607 whole entry): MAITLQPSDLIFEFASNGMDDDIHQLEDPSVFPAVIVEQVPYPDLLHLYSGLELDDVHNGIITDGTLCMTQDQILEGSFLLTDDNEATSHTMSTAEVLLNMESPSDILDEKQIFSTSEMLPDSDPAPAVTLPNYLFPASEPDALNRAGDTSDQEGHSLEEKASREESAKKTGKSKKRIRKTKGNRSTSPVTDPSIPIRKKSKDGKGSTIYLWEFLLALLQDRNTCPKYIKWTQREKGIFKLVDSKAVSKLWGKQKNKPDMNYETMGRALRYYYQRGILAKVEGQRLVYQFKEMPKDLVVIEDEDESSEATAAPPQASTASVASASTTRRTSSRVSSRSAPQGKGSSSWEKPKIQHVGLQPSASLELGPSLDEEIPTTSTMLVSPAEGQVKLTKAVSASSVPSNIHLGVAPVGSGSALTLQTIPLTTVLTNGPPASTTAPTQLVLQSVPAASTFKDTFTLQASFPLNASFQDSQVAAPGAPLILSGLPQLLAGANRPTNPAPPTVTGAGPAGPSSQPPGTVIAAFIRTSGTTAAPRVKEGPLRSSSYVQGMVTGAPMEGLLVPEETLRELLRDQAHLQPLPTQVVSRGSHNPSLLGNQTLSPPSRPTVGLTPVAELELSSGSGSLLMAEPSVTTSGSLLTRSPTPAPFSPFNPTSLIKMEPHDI
# How it was run: as §1
# [15] = molecular target: T9, ELK4 (Homo sapiens, UniProt P28324-2 1-405); conditions: protein: recombinant; tags: N-terminal GST; dsDNA, one strand shown
# T9 sequence: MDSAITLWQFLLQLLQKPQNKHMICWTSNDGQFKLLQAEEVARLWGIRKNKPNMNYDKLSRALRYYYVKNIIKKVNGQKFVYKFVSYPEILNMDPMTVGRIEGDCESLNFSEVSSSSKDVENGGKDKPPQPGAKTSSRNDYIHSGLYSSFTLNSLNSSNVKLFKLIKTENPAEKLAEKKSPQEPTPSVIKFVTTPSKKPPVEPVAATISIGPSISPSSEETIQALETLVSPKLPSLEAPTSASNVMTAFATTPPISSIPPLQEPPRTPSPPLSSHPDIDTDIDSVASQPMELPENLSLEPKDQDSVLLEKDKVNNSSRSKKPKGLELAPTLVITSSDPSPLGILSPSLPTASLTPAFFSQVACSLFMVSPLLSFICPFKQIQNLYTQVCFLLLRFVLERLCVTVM
# How it was run: as §1
# [16] = molecular target: T10, ETV2 (Homo sapiens, UniProt O00321 1-342); conditions: protein: recombinant; tags: N-terminal GST; dsDNA, one strand shown
# T10 sequence: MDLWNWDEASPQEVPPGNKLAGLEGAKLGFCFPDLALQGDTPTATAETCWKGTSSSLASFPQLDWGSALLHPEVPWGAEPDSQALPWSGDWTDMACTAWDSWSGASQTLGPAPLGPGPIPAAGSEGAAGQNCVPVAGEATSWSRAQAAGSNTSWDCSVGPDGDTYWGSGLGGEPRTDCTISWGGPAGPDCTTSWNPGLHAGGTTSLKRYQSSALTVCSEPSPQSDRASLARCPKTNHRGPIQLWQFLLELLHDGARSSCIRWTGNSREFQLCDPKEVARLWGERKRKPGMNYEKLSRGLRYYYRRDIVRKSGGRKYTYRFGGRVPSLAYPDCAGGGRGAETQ
# How it was run: as §1
# [17] = molecular target: T11, ELF3 (Homo sapiens, UniProt P78545 1-371); conditions: protein: recombinant; tags: N-terminal GST; dsDNA, one strand shown
# T11 sequence: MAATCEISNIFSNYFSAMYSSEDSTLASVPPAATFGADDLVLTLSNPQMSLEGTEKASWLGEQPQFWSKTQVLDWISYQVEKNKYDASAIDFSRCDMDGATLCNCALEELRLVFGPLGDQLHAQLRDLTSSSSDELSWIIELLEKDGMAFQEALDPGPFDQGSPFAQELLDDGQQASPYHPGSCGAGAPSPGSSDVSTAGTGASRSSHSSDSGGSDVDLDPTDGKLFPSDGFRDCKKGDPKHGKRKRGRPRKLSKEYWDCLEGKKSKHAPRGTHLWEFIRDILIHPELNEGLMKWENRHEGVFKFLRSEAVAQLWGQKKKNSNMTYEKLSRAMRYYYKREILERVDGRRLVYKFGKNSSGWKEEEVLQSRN
# How it was run: as §1
# [18] = molecular target: CRX (Homo sapiens, UniProt O43186 1-299); conditions: protein: recombinant; tags: N-terminal GST; dsDNA, one strand shown
# Chain of CRX (O43186 whole entry): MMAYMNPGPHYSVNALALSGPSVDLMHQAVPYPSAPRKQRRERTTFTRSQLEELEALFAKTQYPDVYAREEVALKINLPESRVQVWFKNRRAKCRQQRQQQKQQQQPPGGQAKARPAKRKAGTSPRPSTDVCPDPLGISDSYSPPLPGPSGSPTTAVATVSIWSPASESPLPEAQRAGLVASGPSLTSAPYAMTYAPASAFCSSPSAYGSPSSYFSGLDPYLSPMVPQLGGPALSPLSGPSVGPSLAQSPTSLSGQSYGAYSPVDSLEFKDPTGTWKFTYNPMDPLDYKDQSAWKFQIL
# How it was run: as §1
# [19] = molecular target: ETV1 (Homo sapiens, UniProt P50549 1-477); conditions: protein: recombinant; tags: N-terminal GST; dsDNA, one strand shown
# Chain of ETV1 (P50549 whole entry): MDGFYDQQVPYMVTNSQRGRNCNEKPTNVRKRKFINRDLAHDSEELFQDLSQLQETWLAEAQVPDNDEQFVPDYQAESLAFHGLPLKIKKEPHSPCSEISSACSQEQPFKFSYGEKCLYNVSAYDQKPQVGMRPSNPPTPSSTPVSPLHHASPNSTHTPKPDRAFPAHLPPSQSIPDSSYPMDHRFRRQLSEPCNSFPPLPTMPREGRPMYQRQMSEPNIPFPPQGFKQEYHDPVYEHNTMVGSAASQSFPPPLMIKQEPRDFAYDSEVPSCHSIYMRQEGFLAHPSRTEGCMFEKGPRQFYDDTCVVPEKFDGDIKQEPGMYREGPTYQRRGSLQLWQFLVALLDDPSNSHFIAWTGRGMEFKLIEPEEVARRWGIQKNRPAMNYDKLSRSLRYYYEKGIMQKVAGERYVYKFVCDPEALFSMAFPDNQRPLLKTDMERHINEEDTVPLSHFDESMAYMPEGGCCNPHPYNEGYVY
# How it was run: as §1
sequence,measurement,setting,value
ACTATT,binding signal,[1],"1.29 fold enrichment (6-mer frequency, TF over GST control)"
same,binding signal,[2],"1.17 fold enrichment (6-mer frequency, TF over GST control)"
same,binding signal,[3],"1.33 fold enrichment (6-mer frequency, TF over GST control)"
same,binding signal,[4],"1.3 fold enrichment (6-mer frequency, TF over GST control)"
same,binding signal,[5],"1.27 fold enrichment (6-mer frequency, TF over GST control)"
same,binding signal,[6],"1.3 fold enrichment (6-mer frequency, TF over GST control)"
same,binding signal,[7],"1.22 fold enrichment (6-mer frequency, TF over GST control)"
same,binding signal,[8],"1.26 fold enrichment (6-mer frequency, TF over GST control)"
same,binding signal,[9],"1.28 fold enrichment (6-mer frequency, TF over GST control)"
same,binding signal,[10],"1.25 fold enrichment (6-mer frequency, TF over GST control)"
same,binding signal,[11],"1.22 fold enrichment (6-mer frequency, TF over GST control)"
same,binding signal,[12],"1.33 fold enrichment (6-mer frequency, TF over GST control)"
same,binding signal,[13],"1.44 fold enrichment (6-mer frequency, TF over GST control)"
same,binding signal,[14],"1.3 fold enrichment (6-mer frequency, TF over GST control)"
same,binding signal,[15],"1.35 fold enrichment (6-mer frequency, TF over GST control)"
same,binding signal,[16],"1.31 fold enrichment (6-mer frequency, TF over GST control)"
same,binding signal,[17],"1.32 fold enrichment (6-mer frequency, TF over GST control)"
same,binding signal,[18],"1.28 fold enrichment (6-mer frequency, TF over GST control)"
same,binding signal,[19],"1.28 fold enrichment (6-mer frequency, TF over GST control)"

# — PMC7862700, “An all-to-all approach to the identification of sequence-specific readers for epigenetic DNA modifications on cytosine”
